# From PubChem
# A selection: hits, their analogues and other compounds. The true share with any hit is near 3.3%.
# AmpC detergent – qHTS Inhibitors of AmpC Beta-Lactamase (assay with detergent); actives 0.041% (n = 370,000); AmpC hydrolysis of nitrocefin, absorbance 480 nm, 0.01% Triton; P00811; Potency, µM (series often up to 114 µM), for inactives: at the highest dose activity change, negative = inhibition, most hits filed as inhibitors;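 also: 0% = no-compound wells and -100% = no-enzyme wells; nearly all actives have a fitted effect of over 25% in size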
# Target sequence (P00811 whole entry, looked up): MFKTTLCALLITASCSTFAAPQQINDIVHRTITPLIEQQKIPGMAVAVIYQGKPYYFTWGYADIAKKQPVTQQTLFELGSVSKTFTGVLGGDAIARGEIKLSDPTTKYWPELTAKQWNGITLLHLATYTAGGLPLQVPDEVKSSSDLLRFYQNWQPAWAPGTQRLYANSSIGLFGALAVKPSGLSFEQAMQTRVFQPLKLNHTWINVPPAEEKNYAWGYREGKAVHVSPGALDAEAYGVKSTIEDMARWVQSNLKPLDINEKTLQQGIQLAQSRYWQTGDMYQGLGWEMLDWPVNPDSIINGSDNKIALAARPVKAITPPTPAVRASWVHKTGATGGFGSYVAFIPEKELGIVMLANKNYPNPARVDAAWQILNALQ
#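 AmpC (5.3 nM in the dispensed reagent) in 20 mM phosphate pH 7.0 with 0.01% (detergent screen) or 0.0001% Triton X-100 was preincubated with compounds for 15 min at room temperature. Nitrocefin was then added from an 800 uM solution, and hydrolysis was followed at 480 nm.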
# Sm TGR block – qHTS Assay for the Inhibitors of Schistosoma Mansoni Peroxiredoxins; Schistosoma mansoni thioredoxin glutathione reductase (TGR), Q962Y6; purified TGR, DTNB reduction, TNB absorbance 405 nm; Potency, µM (highest dose often 114 µM), inactives show at the top dose activity change, negative = inhibition, hits mostly inhibitors; actives 3% (n = 360,000); AID 485364, 2010; also: nearly all actives have a fitted effect of over 60% in size
#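 TGR 20 nM + NADPH 100 uM (dispensed conc.), cpd preinc 15 min RT; start with NADPH (500 uM addition) then DTNB (15 mM addition). Kinetic TNB absorbance, 405 nm filter. Four-parameter Hill fit across titration.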
# AmpC inh no detg – qHTS Inhibitors of AmpC Beta-Lactamase (assay without detergent). P00811. AmpC nitrocefin hydrolysis, absorbance 480 nm, 0.0001% Triton. Potency, µM (top dose mostly 57.1 µM), without a hit: at the top dose activity change, negative = inhibition, usual class: inhibitors. actives 0.52% (n = 330,000). AID 485341, 2010;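 also: plate controls were no compound for no effect and no enzyme for full effect; nearly all actives have a fitted effect of over 20% in size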
#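 20 mM phosphate pH 7.0 + 0.01% (detergent screen) or 0.0001% Triton X-100; 5.3 nM AmpC reagent; cpd preinc 15 min RT; nitrocefin (800 uM stock) to start; A480 q20 s × 4 min; Activity was normalised to no-enzyme and no-compound control wells.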
# Numbers without * were called inactive; ? = inconclusive; / = no result shown; [ ] = dose if it differs, or a comment. Calls follow the shape of the dose curve; as a rule, active = well fitted curve in the direction sought with a large enough effect; inconclusive = small, poorly fitted or top-dose-only effect, or another doubt; inactive = no such curve, though single readings can be large; an effect the other way counts as inactive or inconclusive. Unless noted, % is scaled to controls: 0 for no effect and ±100 for the full control effect; potency is read from the fitted curve at half-maximal effect.
SMILES,AmpC detergent,Sm TGR block,AmpC inh no detg
O=C(CNS(=O)(=O)c1ccc2ccccc2c1)NCCc1ccccn1,2.6%,3.8%,-13.5%
Cc1ccccc1-c1nc(CS(=O)CC(=O)NC2CCCCC2)c(C)o1 (configuration not stated),6.9%,39.8µM*,92.8%
Cc1ccnc(NC(=O)CCc2c[nH]c3ccccc23)c1,?,79.4%,-32.5%
CCCCCC1CCC(c2ccc(/C(N)=N/O)cc2)CC1 (configuration not stated),9.3%,11.5%,52.0%
CCn1c(=S)sc2c(=O)n(-c3ccccc3)c(=S)[nH]c21,-1.0%,22.4µM*,-16.2%
O=C(c1cccc(S(=O)(=O)N2CCc3ccccc32)c1)N1CCN(c2ccccc2)CC1,-6.6%,39.8µM*,25.0%
O=C(CSc1nnc(-c2ccco2)n1Cc1ccccc1)c1ccccc1,-3.9%,44.7µM*,14.8%
COc1ccc(Cl)cc1N(C(=O)Nc1cccc(Cl)c1)C1=NCC(C)S1 (configuration not stated),-11.8%,6.9%,-14.2%
Cc1ccccc1Nc1cc(C(=O)NC2CCC(C)CC2)c2ccccc2n1 (configuration not stated),-0.3%,11.3%,/
O=C(CCl)N1c2ccccc2SCC1c1ccccc1 (configuration not stated),2.6%,2.82µM*,-15.6%
CCCCOc1ccc(C(=O)N2CCC(c3nc4ccccc4o3)CC2)cc1,15.7%,2.6%,/
COc1cccc(NC(=O)C(C)(C)C)c1,?,-24.6%,-23.7%
CCOc1ccc(CCNC(=O)CSc2n[nH]c(N)n2)cc1OCC,2.3%,-1.8%,-3.5%
COc1cccc(CN(C)C(=O)c2cc(-c3cccs3)nc3ccccc23)c1,3.5%,?,-0.4%
COC(=O)C1=C(C)N(c2ccc(C)c(C)c2)/C(=C/c2ccco2)C1=O,5.9%,35.5µM*,-24.6%
Cn1c(=O)c2c(nc(N3CCOCC3)n2Cc2ccc(Br)cc2)n(C)c1=O,-3.7%,0.3%,/
Fc1cccc(F)c1/C=C/c1ccc2ccccc2n1,0.7%,-25.4%,-31.8%
C=CCn1c(SCC(=O)NC(=O)c2cccc([N+](=O)[O-])c2)nnc1-c1ccccc1,-1.9%,-12.3%,-36.0%
Cc1cccc(Cc2cnc(NC(=O)C3Cc4ccc(C)cc4C(=O)O3)s2)c1 (configuration not stated),-0.9%,2.0%,/
Clc1ccccc1CSc1nnc(C2CCNCC2)o1,22.4%,-17.0%,/
CCOC(=O)C(NC(=O)CC)(Nc1sc(C)c(CC)c1C#N)C(F)(F)F (configuration not stated),-14.1%,50.1µM*,30.2%
O=C(O)C1Nc2c(O)cc(Cl)c([N+](=O)[O-])c2C2C=CCC12 (configuration not stated),39.8µM*,3.55µM*,7.08µM*
COc1cc(OC)c(OC)cc1CN1CCSCC1,-26.9%,-0.1%,-12.8%
O=C(CSc1nnc(-c2ccncc2)n1Cc1ccco1)Nc1ccccc1Cl,3.4%,-22.5%,6.5%
CCOc1ccccc1C1C2C(=O)N(c3ccccc3)C(=O)C2ON1c1ccccc1 (configuration not stated),-8.6%,-26.0%,-7.0%
SMILES,AmpC detergent,Sm TGR block,AmpC inh no detg
Cc1ccc(N2C(=O)[C@@H]3C(C(=O)CCN4C(=O)c5ccccc5C4=O)=NN[C@@H]3C2=O)cc1,?,-20.9%,-17.3%
C=CCn1c(CNC(=O)c2ccco2)nnc1SCC(=O)c1ccc(F)cc1,-7.8%,-2.7%,-14.4%
COc1ccc(C(=O)N/C(N)=N/c2nc3ccccc3o2)cc1,?,5.4%,-40.4%
O=C(Cc1ccccc1)N1CCc2ccccc21,9.1%,-1.2%,-31.4%
CCn1c(SCC(=O)c2ccc(Cl)cc2)nnc1-c1ccoc1C,-14.0%,25.1µM*,-7.6%
COc1ccc(N=Nc2nc3cc(Br)c(Br)cc3n2C)c(OC)c1,11.1%,44.7µM*,94.2%
CC1=N/C(=C/c2cccnc2)C(=O)O1,4.5%,22.4µM*,-15.5%
CCCN(CCC)C(=O)Cn1c(=O)n(-c2ccc(OC)cc2OC)c(=O)c2c3c(sc21)CCC3,3.4%,-0.2%,/
CC(=O)c1ccccc1C(=O)N1CCCC(C(=O)c2ccc(C(F)(F)F)cc2)C1 (configuration not stated),-1.2%,39.8µM*,124.6%
COC(=O)c1ccc(NC(=S)NC2CC(C)(C)NC(C)(C)C2)cc1,-0.5%,-13.9%,-30.2%
CN(C)CCNC(=O)c1ccc(Cl)s1,-7.5%,-9.0%,-2.5%
CCCCCCCCCCCC(=O)N/N=C/c1ccco1,0.2%,-10.2%,-24.7%
Cn1c(-[n+]2c(-c3ccccc3)cc(-c3ccccc3)cc2-c2ccccc2)nc2cc([N+](=O)[O-])ccc21,-7.6%,44.7µM*,-1.7%
Cc1cc(C)cc(NC(=O)Cn2c3ncccc3c(=O)n2-c2ccc(C)c(C)c2)c1,4.3%,-0.6%,/
COCc1cc(C)nc2sc3c(c12)NC(c1ccc(O)cc1)N(c1ccc(C)cc1)C3=O (configuration not stated),21.3%,-3.3%,/
CC(C)c1ccccc1NC(=O)COC(=O)CCN1C(=O)/C(=C\C=C\c2ccccc2)SC1=S,-12.6%,-8.7%,-36.6%
COc1ccc(Cl)cc1NC(=O)CN(C)C1CCS(=O)(=O)C1 (configuration not stated),-1.6%,50.1µM*,-12.0%
C[C@@]12C(=O)N(CC3CCCO3)CC(=O)N1[C@H]1c3cc(Cl)ccc3OC[C@@H]1[C@@H]2c1ccccc1 (some centres not stated),/,/,219.2%
O=[N+]([O-])c1ccc2c(c1)N([O-])C1(CCCCC1)[N+]2=O,-2.4%,2.82µM*,-30.4%
CCOC(=O)c1c(C)oc2c1c1c(c3ccccc32)OCN(CCCC(=O)O)C1,-1.6%,-1.6%,-2.8%
CC(C)(C)NC(=O)C(c1ccc(Cl)cc1)N(Cc1ccco1)C(=O)CCl (configuration not stated),?,11.2µM*,7.1%
Cc1ccc(S(=O)(=O)c2nc(-c3ccco3)oc2N2CCC(C)CC2)cc1,-4.0%,39.8µM*,-14.9%
COc1ccc(C2=NN(C(=O)CSc3nnc(-c4ccccc4F)o3)C(c3ccco3)C2)cc1 (configuration not stated),-1.0%,-7.0%,-23.6%
CCOC(=O)c1ccc(NC(=O)c2c(C)oc3nc(C)nc(N4CCCC4)c23)cc1,0.0%,2.5%,/
CCOC(=O)c1c(C)sc2c1N(C(=O)CCl)c1cc(Cl)ccc1S2,2.7%,2.51µM*,24.4%
Cc1ccc(Nc2nc(-c3ccc(C)cc3)c(CC(=O)O)s2)cc1,-1.4%,?,-29.6%
CCOC(=O)c1ccccc1NC(=O)CN1C(=O)CCS(=O)(=O)c2ccccc21,-4.2%,39.8µM*,-21.1%
Cc1ccc(N2C(=O)N(CC(=O)Nc3ccc(C)c(C)c3)C(=O)C2C)cc1 (configuration not stated),?,-8.4%,-16.9%
O=[N+]([O-])c1ccc(Cl)c(S(=O)(=O)Nc2cccc(-c3ccc(N4CCCC4)nn3)c2)c1,-14.7%,-0.4%,-53.6%
O=C(NCSc1ccnc(SCNC(=O)c2ccccc2)n1)c1ccccc1,?,?,-16.7%
